Measured values published in paper PMC5540273 (PLoS ONE, 2017).
Where “and” joins values, the source holds several entries; their conditions need not be identical. Identical values can stand only once. Like-named read-outs stand apart in the source and are kept apart here.

Columns and labels:
SRMS = settings: concentration: 1 μM, replicates: in singlicate, n = 1
SRPK1 = settings: concentration: 1 μM, replicates: in singlicate, n = 1
SRPK2 = settings: concentration: 1 μM, replicates: in singlicate, n = 1
SRPK3 = settings: concentration: 1 μM, replicates: in singlicate, n = 1
STK16 = settings: concentration: 1 μM, replicates: in singlicate, n = 1
STK33 = settings: concentration: 1 μM, replicates: in singlicate, n = 1
STK35 = settings: concentration: 1 μM, replicates: in singlicate; n = 1
STK36 = settings: concentration: 1 μM, replicates: in singlicate, n = 1
STK39 = settings: concentration: 1 μM, replicates: in singlicate, n = 1
SYK = settings: concentration: 1 μM, replicates: in singlicate, n = 1
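Note: KINOMEscan kinase panel screen.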

SMILES	%Inh (SRMS)	%Inh (SRPK1)	%Inh (SRPK2)	%Inh (SRPK3)	%Inh (STK16)	%Inh (STK33)	%Inh (STK35)	%Inh (STK36)	%Inh (STK39)	%Inh (SYK)	%Inh (SRMS; 1 µM)	%Inh (SRPK1; 1 µM)	%Inh (SRPK2; 1 µM)	%Inh (SRPK3; 1 µM)	%Inh (STK16; 1 µM)	%Inh (STK33; 1 µM)	%Inh (STK36; 1 µM)	%Inh (STK39; 1 µM)	%Inh (SYK; 1 µM)
Clc1cc(Nc2ncnc3cc[nH]c23)ccc1OCc1ccccn1	0%	0%	0%	19%	35%	9%	0%	12%	8%	8%									
Fc1cccc(COc2ccc(Nc3ncnc4nn5ccccc5c34)cc2Cl)c1 [GW689066]	0%	2%	30%	8%	12%	0%	0%	0%	0%	26%									
FC(F)(F)c1ccc(-c2nn3ncccc3c2-c2ccnc(Nc3cccc(C(F)(F)F)c3)n2)cc1 [GW828205]	30%	0%	36%	8%	14%	5%	0%	0%	0%	20%									
COc1cc2c(Nc3cccc(NC(=O)c4ccccc4)c3)ncnc2cc1OCCCN1CCOCC1 [GSK223810]	0%	34%	0%	23%	0%	4%	5%	9%	0%	9%									
CS(=O)(=O)CCNCc1ccc(-c2ccc3ncnc(Nc4ccc(OCc5ccccc5)c(Cl)c4)c3c2)o1.Cl [GW574783]	0%	0%	0%	19%	0%	8%	0%	0%	5%	0%									
Nc1nc(-c2ccccn2)c(-c2ccnc3ccccc23)s1 [GW548057]	0%	0%	58%	0%	19%	1%	0%	0%	7%	2%									
Cl.Cn1ccc(-c2cccc(Nc3ccnc4cc(-c5nccs5)ccc34)c2)n1 [GW525701]	0%	0%	51%	0%	4%	0%	0%	0%	6%	0%									
Cl.c1ccc(Cn2ccc3cc(Nc4ncnc5ccccc45)ccc32)cc1 [GW275568]	15%	11%	0%	0%	19%	0%	0%	20%	18%	26%									
Fc1cccc(COc2ccc(Nc3ncnc4cc[nH]c34)cc2Cl)c1	0%	8%	7%	33%	20%	15%	0%	33%	9%	32%									
O=C(CCO)NCCn1ccc2ncnc(Nc3ccc(Oc4cccc(C(F)(F)F)c4)c(Cl)c3)c21	0%	0%	0%	4%	8%	0%	5%	0%	0%	4%									
O=C(c1ccc(-c2cc(-c3c[nH]nc3-c3ccccn3)ccn2)cc1)N1CCCC1 [GW792479]	0%	0%	64%	26%	16%	0%	0%	0%	0%	20%									
CN1c2ccc(-c3ccc(C(=O)NCCO)cc3)cc2-c2[nH]ncc2S1(=O)=O	0%	12%	5%	1%	2%	9%	26%	30%	13%	41%									
Nc1n[nH]c2nnc(-c3ccccc3)cc12 [SB-517389]	0%	20%	0%	1%	0%	0%	0%	0%	13%	5%									
Cc1ccc(NC(=O)c2cccc(C#N)c2)cc1-c1ccc(C(=O)Nc2ccncc2)cc1 [GSK1398463]	0%	11%	0%	12%	0%	0%	5%	0%	16%	0%									
Oc1ccc2ncnc(Nc3ccc(OCc4ccccc4)cc3)c2c1 [GI262866]	0%	32%	0%	15%	3%	8%	7%	0%	0%	14%									
FC(F)(F)c1ccc(-c2cc(-c3c[nH]nc3-c3ccccn3)ccn2)cc1 [GW599550]	0%	24%	13%	2%	10%	0%	0%	0%	0%	44%									
Cc1cc(N2CCC(NS(=O)(=O)c3ccc(F)cc3)CC2)nc(Nc2cccc(C#N)c2)n1.O=C(O)C(F)(F)F [GSK1653537]	0%	15%	0%	18%	0%	0%	0%	0%	1%	19%									

SMILES	%Inh (SRMS)	%Inh (SRPK1)	%Inh (SRPK2)	%Inh (SRPK3)	%Inh (STK16)	%Inh (STK33)	%Inh (STK35)	%Inh (STK36)	%Inh (STK39)	%Inh (SYK)	%Inh (SRMS; 1 µM)	%Inh (SRPK1; 1 µM)	%Inh (SRPK2; 1 µM)	%Inh (SRPK3; 1 µM)	%Inh (STK16; 1 µM)	%Inh (STK33; 1 µM)	%Inh (STK36; 1 µM)	%Inh (STK39; 1 µM)	%Inh (SYK; 1 µM)
Cc1ccc(C)c(NC(=O)NCCNc2ccnc(Nc3ccc(F)cc3)n2)c1 [GSK1379878]	0%	0%	0%	0%	100%	0%	0%	0%	0%	17%									
CCn1c(-c2ccncc2)nc2cnccc21 [SB-735216]	16%	0%	24%	50%	0%	0%	0%	19%	6%	15%									
c1ccc(-c2ccc3c(-c4ccnc(Nc5ccc6c(c5)OCCO6)n4)cnn3n2)cc1 [GW818941]	0%	48%	0%	21%	95.8%	17%	8%	25%	22%	7%									
CNc1nccc(-c2c(-c3ccc(F)cc3)ncn2CCCN2CCOCC2)n1 [SB-222516]	0%	19%	0%	0%	0%	21%	0%	0%	8%	0%									
COc1ccc(-c2nc3n(c2-c2ccncc2)CCC3)cc1 [SKF-104493]							0%				12% and 13%	0% and 1%	16% and 0%	35% and 0%	21% and 9%	0% and 8%	35% and 43%	0% and 16%	1% and 48%
Fc1ccc(Nc2nccc(-c3c(-c4ccc(Cl)cc4)nn4ncccc34)n2)cc1F [GW829058]	22%	0%	0%	6%	23%	1%	0%	8%	22%	7%									
FC(F)(F)c1cc(Nc2nccc(-c3c(-c4ccc(Cl)cc4)nn4ncccc34)n2)ccc1Cl [GW829351]	27%	0%	7%	4%	0%	0%	0%	21%	0%	2%									
CC(=O)Nc1n[nH]c2ncc(-c3ccccc3)cc12 [SB-548492]	25%	25%	0%	20%	26%	0%	10%	12%	0%	2%									
CNc1nccc(-c2c(-c3ccc(F)cc3)ncn2C2CCN(C)CC2)n1 [SB-222903]	15%	0%	0%	0%	0%	13%	0%	3%	0%	27%									
COC(=O)c1c(-c2ccccc2)c2cc(Cl)ccc2c(=O)n1Cc1ccc(S(C)(=O)=O)cc1	0%	10%	6%	0%	0%	0%	15%	15%	0%	3%									
Cn1ccc2ncnc(Oc3ccc(NC(=O)Nc4cccnc4)c(Cl)c3)c21	0%	12%	0%	0%	3%	0%	6%	13%	0%	0%									
COc1ccc(Nc2nccc(N3CCC(NC(=O)c4cccc(NC(C)=O)c4)C3)n2)cc1 (stereo not drawn) [GSK1379732]	9%	18%	61%	0%	11%	2%	0%	0%	15%	18%									
Nc1nccc2scc(-c3ccc4c(c3)CCN4C(=O)Cc3cc(F)ccc3F)c12 [GSK2587663]	0%	8%	0%	0%	11%	0%	0%	0%	6%	22%									
Nc1nc(-c2ccc3c(N)n[nH]c3c2)cc(N2CCC[C@@H](C(=O)Nc3ccccc3)C2)n1.O=C(O)C(F)(F)F.O=C(O)C(F)(F)F [GSK2288359]	0%	34%	0%	25%	18%	0%	0%	0%	1%	0%									
COc1cc2ncnc(Nc3ccc(OCc4ccccc4Br)c(Cl)c3)c2cc1OC.Cl [GI261590]	0%	0%	32%	5%	6%	0%	18%	0%	7%	33%									
Fc1cccc(COc2ccc(Nc3ncnc4sc(-c5ccc[nH]5)cc34)cc2Cl)c1 [GW707818]	14%	19%	3%	0%	26%	8%	0%	0%	9%	13%									
